The source of these data is PubChem BioAssay (NCI).

The structures appear in SMILES notation. The panel holds about 83,000 compounds, 20% with a hit somewhere; the sample as a whole holds those more often.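 48-hour exposure, single concentration, 96-well plates; percent growth endpoint where 0 means no net growth. Active: below 10.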 Values without a mark were called inactive. The source made the active and inactive calls.

Test systems include NCI-H23 lung; NCI-H226 lung; NCI-H322M lung; HOP-62 NSCLC; NCI-H460 lung; HOP-92 NSCLC; NCI-H522 lung; A549/ATCC NSCLC; 786-0 renal; COLO 205 colon.
Test in all cases: NCI-60 one-dose screen, 48 h (100 = growth as untreated, 0 = no growth, -100 = all killed)
Holding throughout (conditions): 10 µM unless noted

Turning to `COc1ccccc1CNc1nc(N)nc2[nH]c3ccc(O)cc3c12`, the growth was 57.8% in the assay with NCI-H23 lung; 92.6% with NCI-H226 lung; 61.5% in the assay on NCI-H322M lung; 37% with HOP-62 NSCLC; 18.3% in the assay on NCI-H460 lung; 34.1% with HOP-92 NSCLC. For the same compound, the growth was 18.7% in the assay on NCI-H522 lung, 40.6% in the assay with A549/ATCC NSCLC, 83.2% with 786-0 renal and 33.6% in the assay on COLO 205 colon.
As for `Nc1c(C(=O)Nc2cccc(Cl)c2)sc2ncc(Cl)cc12`, the growth in the assay on NCI-H23 lung was 87%; in the assay with NCI-H226 lung, 75.7%; with NCI-H322M lung, 64.7%; in the assay on HOP-62 NSCLC, 73%; with NCI-H460 lung, 13.8%; in the assay with HOP-92 NSCLC, 91.9%. Further, the growth was 97.4% in the assay with NCI-H522 lung, 43.4% with A549/ATCC NSCLC, 85.4% in the assay on 786-0 renal and 79.6% in the assay with COLO 205 colon.
As to `CCCCCCCN(CCCCCCC)C(=N)c1ccnc2ccccc12`, the growth in the assay on NCI-H23 lung is 0.856% (active); with NCI-H226 lung, 39.3%; in the assay on NCI-H322M lung, -2.85% (active); in the assay with HOP-62 NSCLC it was -57.2% (active); in the assay with NCI-H460 lung it was -83.9% (active); in the assay on HOP-92 NSCLC, -4.56% (active). In addition, the growth in the assay on NCI-H522 lung is -46.7% (active); with A549/ATCC NSCLC it was -57.4% (active); with 786-0 renal it was -93.6% (active); in the assay on COLO 205 colon, -72.9% (active).
For `C#CCN=C[C@]12CC[C@@H](C(=C)C)[C@@H]1[C@H]1CC[C@@H]3[C@@]4(C)CCC(=O)C(C)(C)[C@@H]4CC[C@@]3(C)[C@]1(C)CC2`, the growth was 50.5% in the assay on NCI-H23 lung; 73.2% with NCI-H226 lung; 103% with NCI-H322M lung; 88.8% in the assay with HOP-62 NSCLC; 70.8% in the assay on NCI-H460 lung; 65.4% in the assay on HOP-92 NSCLC. Also, the growth is 51% in the assay on NCI-H522 lung, 46.1% with A549/ATCC NSCLC, 74.9% with 786-0 renal and 65.8% in the assay on COLO 205 colon.
On to `COc1cc2nc(Cl)nc(Nc3cccc(C(=O)/C=C/c4ccc(Br)cc4)c3)c2cc1OC`, for which the growth in the assay with NCI-H23 lung is 96.6%; in the assay with NCI-H226 lung, 83%; in the assay on NCI-H322M lung, 95.1%; in the assay on HOP-62 NSCLC it was 98%; in the assay on NCI-H460 lung, 104%; in the assay on HOP-92 NSCLC it was 83.6%. Besides, the growth in the assay on NCI-H522 lung was 84.3%; in the assay with A549/ATCC NSCLC it was 85.1%; in the assay with 786-0 renal, 87%; with COLO 205 colon it was 101%.
On to `CC1(C)CC[C@]2(C(=O)Nc3ccccn3)CC[C@]3(C)C(=CC[C@@H]4[C@@]5(C)C/C(=C/c6ccncc6)C(=O)C(C)(C)[C@@H]5CC[C@]43C)[C@@H]2C1`, for which the growth in the assay on NCI-H23 lung was 34.4%; in the assay with NCI-H226 lung, 28.1%; in the assay with NCI-H322M lung, 62.6%; in the assay with HOP-62 NSCLC it was 70.9%; in the assay with NCI-H460 lung, 6.3% (active); in the assay on HOP-92 NSCLC, 43.4%. For the same compound, the growth is 40.1% in the assay on NCI-H522 lung, 26.6% in the assay with A549/ATCC NSCLC, 44.2% in the assay on 786-0 renal and 2.97% (active) in the assay on COLO 205 colon.
Take `CC(=O)Cc1nsc(NC(=O)c2ccoc2COc2ccccc2)n1`: the growth in the assay with NCI-H23 lung was 95.2%; with NCI-H226 lung, 105%; with NCI-H322M lung, 94.3%; in the assay with HOP-62 NSCLC it was 107%; with NCI-H460 lung, 107%; in the assay with HOP-92 NSCLC it was 90.1%. The growth is 94.1% in the assay on NCI-H522 lung, 99.3% in the assay on A549/ATCC NSCLC, 98.7% in the assay on 786-0 renal and 121% in the assay on COLO 205 colon.
As to `Cc1nn(-c2ccc(Br)cc2)c2nc3[nH]c(=O)[nH]c(=O)c3nc12`, the growth was 99% in the assay on NCI-H23 lung; 103% in the assay with NCI-H226 lung; 119% with NCI-H322M lung; 120% in the assay with HOP-62 NSCLC; 108% in the assay on NCI-H460 lung; 110% in the assay with HOP-92 NSCLC. Besides, the growth in the assay on NCI-H522 lung is 98.1%; in the assay with A549/ATCC NSCLC, 102%; with 786-0 renal, 100%; in the assay with COLO 205 colon it was 115%.
Consider `Cc1ccc(Sc2sc(-c3ccccc3)nc2[P+](c2ccccc2)(c2ccccc2)c2ccccc2)cc1`, for which the growth in the assay with NCI-H23 lung was -12.2% (active); in the assay with NCI-H226 lung, -3.15% (active); in the assay on NCI-H322M lung, -19.1% (active); in the assay with HOP-62 NSCLC it was -0.272% (active); with NCI-H460 lung, -19.1% (active); in the assay with HOP-92 NSCLC, -40.4% (active). Besides, the growth was -5.65% (active) in the assay with NCI-H522 lung, 6.14% (active) in the assay on A549/ATCC NSCLC, 6.12% (active) with 786-0 renal and -25.3% (active) in the assay with COLO 205 colon.
Regarding `N=c1c(S(=O)(=O)c2ccccc2)cc2c(=O)n3ccccc3nc2n1C1CCCC1`, the growth was 95.8% with NCI-H23 lung; 91.9% in the assay on NCI-H226 lung; 74.9% with NCI-H322M lung; 79% with HOP-62 NSCLC; 105% in the assay on NCI-H460 lung; 39.4% with HOP-92 NSCLC. Also, the growth in the assay with NCI-H522 lung is 92%; with A549/ATCC NSCLC, 80.2%; in the assay on 786-0 renal, 80.8%; in the assay with COLO 205 colon, 113%.
As to `COC(=O)CCCCCn1c2ccccc2c2c3c(c4c5ccccc5[nH]c4c21)C(=O)N(O)C3=O`, the growth is 44.1% with NCI-H23 lung; 74.4% in the assay with NCI-H226 lung; 62.4% in the assay with NCI-H322M lung; 26% with HOP-62 NSCLC; 33.4% with NCI-H460 lung; 79.4% in the assay with HOP-92 NSCLC. In addition, the growth was -60% (active) with NCI-H522 lung, 80.3% in the assay on A549/ATCC NSCLC, 76.6% in the assay on 786-0 renal and 36.5% in the assay on COLO 205 colon.
`COc1cc(-c2cc(-c3nc4cc(Cl)c(Cl)cc4[nH]3)[nH]n2)cc(OC)c1OC`: the growth in the assay on NCI-H23 lung is 75.3%; with NCI-H226 lung it was 38%; in the assay on NCI-H322M lung, 92.3%; in the assay on HOP-62 NSCLC, 80.6%; in the assay on NCI-H460 lung, 69.7%; in the assay with HOP-92 NSCLC, 61.2%. Also, the growth in the assay with NCI-H522 lung was 45.8%; in the assay on A549/ATCC NSCLC, 69.5%; with 786-0 renal, 87.4%; in the assay with COLO 205 colon, 46.8%.
`COc1ccc(-c2c(-c3nc4ccc(N5CCOCC5)cc4[nH]3)[nH]c(C)c2C(C)=O)cc1`: the growth was 52.6% in the assay with NCI-H23 lung; 49.7% in the assay on NCI-H226 lung; 43.6% in the assay on NCI-H322M lung; 30.6% in the assay with HOP-62 NSCLC; 57.8% with NCI-H460 lung; 49.5% in the assay with HOP-92 NSCLC. In addition, the growth in the assay with NCI-H522 lung was 37.8%; in the assay on A549/ATCC NSCLC it was 48.4%; in the assay with 786-0 renal, 45.3%; in the assay with COLO 205 colon it was 15.9%.
Take `COc1cccc(-c2nn(-c3ccccc3)cc2-c2ccnc(NCCCNS(=O)(=O)c3ccccc3)c2)c1`: the growth with NCI-H23 lung is 44.3%; with NCI-H226 lung, 35.1%; in the assay on NCI-H322M lung it was 59.3%; in the assay on HOP-62 NSCLC, 64.3%; in the assay on NCI-H460 lung it was 31.8%; in the assay with HOP-92 NSCLC, 18.9%. The growth with NCI-H522 lung was 31.1%; in the assay with A549/ATCC NSCLC it was 35.8%; in the assay with 786-0 renal, 43.2%; with COLO 205 colon, 17.1%.
Turning to `Cc1nc([P+](c2ccccc2)(c2ccccc2)c2ccccc2)c(Sc2sc(-c3ccccc3)nc2[P+](c2ccccc2)(c2ccccc2)c2ccccc2)o1`, the growth with NCI-H23 lung was 3.75% (active); with NCI-H226 lung, 47.6%; with NCI-H322M lung it was 28.2%; in the assay with HOP-62 NSCLC, 9.57% (active); in the assay on NCI-H460 lung it was 3.38% (active); in the assay on HOP-92 NSCLC, -18.9% (active). The growth in the assay on NCI-H522 lung is 3.53% (active); in the assay with A549/ATCC NSCLC it was 11.5%; in the assay on 786-0 renal, 20.2%; with COLO 205 colon it was -43.4% (active).
Consider `COC(=O)C(Cc1ccccc1)n1cc(COc2nc(Cl)nc(Nc3ccc(Cl)cc3)n2)nn1` (stereo not given), for which the growth in the assay with NCI-H23 lung was 92.5%; in the assay with NCI-H226 lung, 99.8%; in the assay with NCI-H322M lung it was 95.3%; with HOP-62 NSCLC it was 95%; in the assay with NCI-H460 lung it was 101%; in the assay on HOP-92 NSCLC, 105%. In addition, the growth is 88.2% in the assay with NCI-H522 lung, 102% with A549/ATCC NSCLC, 98.9% with 786-0 renal and 117% in the assay with COLO 205 colon.
